Screens (PubChem BioAssay)
A selection: hits, their analogues and other compounds. The true share with any hit is near 1.1%.
CIT2-GFP yeast – modulators of TOR pathway CIT2-GFP in S. cerevisiae | S. cerevisiae CIT2-GFP strain, flow cytometry, 3 h; 100 means same as DMSO wells | GFP response vs DMSO, % at 10 µM | 0.065% of 320,000 active;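 active = GFP response relative to DMSO above a set limit, near the screen mean plus 3 SD, cut at about 150% in these data; inconclusive = Fewer than 70 cells measured for a yeast strain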;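 note: ratio of well median GFP fluorescence to mean of DMSO wells on the plate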
MEP2 TOR yeast – modulators of TOR pathway MEP2-GFP in S. cerevisiae. GFP response vs DMSO, % at 10 µM. S. cerevisiae MEP2-GFP strain, flow cytometry GFP, 3 h; 100% = DMSO control level. AID 2016. 0.51% of 330,000 active;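 active = GFP response versus DMSO above a set limit, roughly screen mean plus 3 SD, cut at about 180% in these data; inconclusive = fewer than 70 cells counted for a yeast strain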;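 note: median GFP fluorescence of the barcode-gated MEP2-GFP cells per well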
LAP4 TOR yeast – yeast TOR pathway LAP4-GFP modulation; 0.34% of 320,000 active; S. cerevisiae LAP4-GFP multiplex, flow cytometry GFP, 3 h; median GFP as percent of DMSO wells; GFP response vs DMSO, % at 10 µM;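 active = GFP response vs DMSO above a set limit, about the screen mean plus 3 SD, cut at about 150% in these data; inconclusive = under 70 cell events counted for the yeast strain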
AGP1 TOR yeast – alters AGP1-GFP fluorescence in TOR pathway yeast screen; GFP response vs DMSO, % at 10 µM; S. cerevisiae AGP1-GFP multiplex flow cytometry, 3 h; GFP as percent of DMSO wells; AID 2066; 0.02% of 320,000 active;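 active = GFP response relative to DMSO above a set limit, near screen average plus 3 SD, cut at about 150% in these data; inconclusive = fewer than 70 cells counted for the yeast strain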;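 note: median GFP channel fluorescence of the gated AGP1 strain per well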
VLA-4 inh – inhibition in a human VLA-4 binding assay; P13612; VLA-4 expressing cells, ligand binding flow cytometry; inhibition, % (about 7 µM as worked out from the volumes in the protocol); 0.2% of 330,000 active; in the data active = inhibition above about 50%
RPL19A-GFP yeast – modulators of TOR pathway RPL19A-GFP in S. cerevisiae. S. cerevisiae RPL19A-GFP strain, flow cytometry, 3 h; stronger effect = lower value. percent response vs DMSO, % at 10 µM. 0.3% of 330,000 active;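 active = percent response vs DMSO below 50%; inconclusive = fewer than 70 events counted for the yeast strain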;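 note: median channel GFP fluorescence of the barcoded RPL19A-GFP strain; lower means less RPL19A-GFP as with rapamycin TOR inhibition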
A number is an active result; i = inactive; ? = inconclusive; nt = no result shown; [ ] = another dose, or the depositor's remark.

SMILES	CIT2-GFP yeast	MEP2 TOR yeast	LAP4 TOR yeast	AGP1 TOR yeast	VLA-4 inh	RPL19A-GFP yeast
O=C(Nc1ccc(CN2CCOCC2)cc1)c1ccccc1F	?	i	i	i	i	41[may fluoresce violet]
CCOC(=O)c1[nH]c2ccccc2c1NC(=O)CC	i	i	i	i	i	i
CC(=O)c1ccc(OCCn2c(SCC(=O)O)nc3ccccc32)cc1	i	i	i	i	i	i
Cc1nc(C(C)NC(=O)c2cc(COc3ccc(C)c(C)c3)on2)c(C)s1 (centres undefined)	?	i	i	?	i	16.6[may fluoresce violet]
Cc1ccc(S(=O)(=O)O/N=C2\CCCc3ccccc32)cc1	i	i	i	i	i	i
COc1ccc(OC)c2sc(N(CCCN(C)C)C(=O)c3ccc(S(=O)(=O)N4CCc5ccccc5C4)cc3)nc12	i	i	i	i	53	i
CCN(CC)S(=O)(=O)c1ccc(N2CCN(C)CC2)c(NC(=O)c2cc(=O)c3ccccc3o2)c1	?	?	?	?	i	38.5[may fluoresce violet]
Cc1cc(C)c(C(=O)Cn2cnc3cc([N+](=O)[O-])ccc3c2=O)cc1C	i	196	i	i	i	i
O=C(Cc1ccccc1[N+](=O)[O-])Nc1ccc(S(=O)(=O)N2CCCC2)cc1	i	i	i	i	i	i
O=S(=O)(c1ccc(F)cc1)N1CCN(CC2CC3C=CC2C3)CC1 (centres undefined)	?	207[may fluoresce violet]	i	i	i	i
O=C(CCN1CCCCC1)c1ccccc1	i	i	i	i	i	i
CN1CCN(c2nc(-c3ccc(Cl)cc3)cc(=O)[nH]2)CC1	i	i	i	i	i	i
CCOC(=O)CC(=O)c1[nH]c(C)c(C(=O)OCC)c1C	i	i	i	i	i	i
O=[N+]([O-])/C=C/c1cn(Cc2ccccc2)c2ccccc12	i	i	177.7	i	i	i
COc1cccc(OCC(O)CNC2CCCC2)c1 (centres undefined)	i	i	i	i	i	i
COC(=O)c1ccc(CO/N=C/c2ccc(OC)cc2OC)cc1	?	216.9[may fluoresce violet]	i	i	i	i
Cc1ccc(CNS(=O)(=O)c2ccc(CN3C(=O)c4cccnc4C3=O)cc2)o1	?	i	i	?	i	26.7[may fluoresce violet]
CC(OC(=O)CNC(=O)c1ccc2ccccc2c1)C(=O)NC1CCCCC1C (centres undefined)	i	i	i	i	i	?
Cc1ccc(C)c2c1N(Cc1ccccc1)C(=O)C21OCCO1	i	i	i	i	i	i
CN(Cc1ccccc1)C(=O)c1cccc(NC(=O)Cc2cccc([N+](=O)[O-])c2)c1	i	i	i	i	i	i
CCC(C(=O)OCC(=O)N1CCN(S(=O)(=O)c2ccc(C)cc2C)CC1)c1ccccc1 (centres undefined)	i	i	i	i	i	i
Cc1cc(NC(=O)Cn2cc(C(F)(F)F)cc(Cl)c2=O)no1	?	224.3[may fluoresce violet]	i	i	i	i
COc1ccc(-c2cc(CNC(=O)CN3CCN(C)CC3)on2)cc1	?	256.8[may fluoresce violet]	i	i	i	nt
CCOC(=O)C1CCCN(C(=O)c2ccc(CS(=O)(=O)c3ccc(C)cc3)o2)C1 (centres undefined)	i	i	i	i	i	i
CCCN1CCN(C(=O)Cn2ncc3c([nH]c4ccc(C)cc43)c2=O)CC1	?	186.4[may fluoresce violet]	i	i	i	i
SMILES	CIT2-GFP yeast	MEP2 TOR yeast	LAP4 TOR yeast	AGP1 TOR yeast	VLA-4 inh	RPL19A-GFP yeast
N#C/C(=C/c1ccc(N2CCOCC2)o1)c1ccc(Br)cc1	i	i	167	i	i	i
COc1cc(CN(C)Cc2cc(=O)oc3cc(C)c(Cl)cc23)ccc1OC(F)F	i	i	i	i	i	i
C[Si](C)(C)n1ccnc1	i	i	i	i	i	i
CCOc1cccc(/C=C2\NC(=S)N(c3ccccc3)C2=O)c1O	?	424[may fluoresce violet]	i	?	i	18[may fluoresce violet]
O=C(N/N=C/c1cc(Br)ccc1OC(=O)c1ccc(Br)cc1)c1ccncc1	i	i	i	i	i	i
N#Cc1ccc(NC(=O)C2=COCCO2)cc1	i	i	i	i	i	i
Nc1ccc2c(c1)C(=O)C(=O)c1ccccc1-2	i	i	189	i	i	i
CC(C)N=C(Nc1ccccc1)c1cccnc1	?	177[may fluoresce violet]	i	i	i	34[may fluoresce violet]
C[C@H](CO)N1C[C@H](C)[C@@H](CN(C)S(=O)(=O)c2ccccc2)Oc2ccc(NC(=O)NC3CCCCC3)cc2C1=O	i	i	i	i	i	i
O=C(CCn1c(=O)c2cccn2c2cccnc21)N1CCN(c2cccc(Cl)c2)CC1	i	i	i	i	i	i
N#Cc1ccc2c(c1)NC(=O)C1CCCN21 (centres undefined)	i	i	i	i	i	i
COc1ccc(C(=O)Nc2c(N)nc[nH]c2=O)cc1	nt	181	nt	nt	i	i
O=C(OCn1nnc2ccccc2c1=O)C1=COCCO1	?	312.0[may fluoresce violet]	i	i	i	i
CCOC(=O)COc1ccc2c(c1)c(C(C)=O)c(C)n2-c1ccccc1	i	i	i	i	i	i
CN1CCN(C(=O)CC2C(=O)NCCN2Cc2ccc(-c3ccccc3)cc2)CC1 (centres undefined)	i	259	163	i	i	i
CN1CC(=O)Nc2ccc([N+](=O)[O-])cc2C1=O	i	i	i	i	i	i
Cc1c(CCC(=O)NCC(=O)O)c(=O)oc2cc3occ(-c4ccccc4)c3cc12	i	i	i	i	i	i
CN(C)c1ccc(NC(=O)CSc2nc3ccccc3c(=O)n2CC2CCCO2)cc1 (centres undefined)	?	214.3[may fluoresce violet]	i	?	i	i
O=C(NCC(c1ccc(F)cc1)N1CCOCC1)c1cc(F)c(F)c(F)c1F (centres undefined)	171.4	i	i	i	i	i
Oc1[nH]c2ccc(Br)cc2c1N=NC(=S)Nc1ccc(F)cc1	i	i	i	i	i	i
OCC1(Cc2ccccc2)CCCN(Cc2ccc(-c3ccco3)cc2)C1 (centres undefined)	?	328.3[may fluoresce violet]	i	i	i	36.2[may fluoresce violet]
Cc1nc2ccc(CN(C)c3ccc(C(=O)N[C@@H](CCC(=O)O)C(=O)O)s3)cc2c(=O)[nH]1	i	i	i	i	52.0	i
CC1=C(C(=O)OCC2CCCO2)C(c2ccc(C)cc2)C2=C(CCCC2=O)N1 (centres undefined)	i	i	i	i	i	i
